Source: PubChem BioAssay (several laboratories)
BJeLR viability = BJeLR cell viability loss. BJeLR (HRASV12) viability, CellTiter-Glo ATP luminescence, 48 h. inhibition, % (no concentration beside the values). 300,000 compounds, 0.17% hits; in the data active = inhibition above about 50%
GDH-TPI counter = GDH-TPI coupled enzyme inhibition counter-screen | GDH-TPI coupled enzyme counterscreen, NADH absorbance | inhibition, % at 4.8 µM | 360,000 compounds, 1.2% hits; in the data active = inhibition above about 30%;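 also: 0% = DMSO wells and 100% = wells lacking the enzyme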
PrPC TRFRET = reduces human prion protein on the cell surface; P04156; cell surface PrPC, TR-FRET read-out; inhibition, % at 13.8 µM; 370,000 compounds, 0.43% hits; in the data active = inhibition above about 24%; also: 0% = median of the test wells and 100% = reference compound wells
Mtb FBA inh = inhibitors of M. tuberculosis fructose-bisphosphate aldolase | purified M. tuberculosis FBA, fluorescence read-out | inhibition, % at 1 µM | 360,000 compounds, 2.3% hits; in the data active = inhibition above about 27%;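 also: 0% = vehicle and 100% = reference inhibitor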
Target sequence (P9WQA3 whole entry, looked up): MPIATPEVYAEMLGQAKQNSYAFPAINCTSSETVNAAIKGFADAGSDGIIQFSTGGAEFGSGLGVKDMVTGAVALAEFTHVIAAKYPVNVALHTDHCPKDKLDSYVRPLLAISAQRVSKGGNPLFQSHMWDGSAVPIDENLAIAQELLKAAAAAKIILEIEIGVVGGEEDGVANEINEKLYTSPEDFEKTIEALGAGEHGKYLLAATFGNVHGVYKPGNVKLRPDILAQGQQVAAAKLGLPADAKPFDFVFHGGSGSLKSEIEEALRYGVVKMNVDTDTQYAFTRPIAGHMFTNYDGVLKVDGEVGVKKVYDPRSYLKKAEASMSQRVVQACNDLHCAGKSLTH
RecA splice inh = inhibitors of M. tuberculosis RecA intein splicing | cell-free RecA intein splicing, fluorescence | inhibition, % (no concentration beside the values) | 290,000 compounds, 0.75% hits | AID 2221; in the data active = inhibition above about 30%;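 also: 0% = vehicle wells and 100% = reference inhibitor control wells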
An asterisk follows results filed as active; x = not tested or not shown; + = active, no number. An excerpt weighted towards active compounds, which were near 4.2% of everything screened.

SMILES | BJeLR viability | GDH-TPI counter | PrPC TRFRET | Mtb FBA inh | RecA splice inh
CNc1cncc(-c2ccccc2NC(C)=O)n1 | x | 12 | -10 | 19 | x
CCN(CC(=O)Nc1ccc(NC(C)=O)cc1)C(=O)/C=C/c1ccc(C)o1 | x | 35* | 4 | 1 | x
Cc1ccc(CN2CCCCC(NC(=O)Nc3ccccc3)C2=O)cc1 (centres undefined) | x | x | 5 | x | x
CC1=NN(c2cccc(Cl)c2)C(=O)C1 | -2 | 7 | -14 | 1 | 94*
Oc1ccc(O)c(C=NNC(=S)NC2CC3CC2C2C=CCC32)c1 (centres undefined) | x | 31* | -8 | 2 | x
COc1ccc(-n2nc(N)c(C(N)=O)n2)cc1 | 1 | 13 | -2 | + | -8
O=C(NCCc1ccc(F)cc1)c1ccc2c(c1)ncn2C1CCCCC1 | x | x | 3 | x | x
CCOC(=O)Cn1cc(CN2CCS(=O)(=O)N(Cc3ccc(F)cc3)C(C(=O)OC)C2)nn1 (centres undefined) | x | x | -6 | x | x
Cc1ccc(S(=O)(=O)/N=C2\C(=O)c3ccccc3C([O-])=C2n2cc[n+](CCC(C)C)c2)cc1 | -5 | -3 | x | -8 | 13
CC(C)(C)C(=O)NC1CCCCN(Cc2ccc(Cl)cc2)C1=O (centres undefined) | x | x | 9 | x | x
Cc1ccc(/C=N/Nc2ncnc3nc[nH]c23)cc1 | 3 | 64* | -2 | -5 | -4
Cc1sc2nc(C)n(/N=C/c3ccc(O)cc3)c(=O)c2c1C | -3 | 40* | 0 | -3 | 2
Cc1cccc(C)c1OCc1cc(C(=O)N(C)Cc2nc3ccccc3[nH]2)no1 | -2 | 1 | 23 | -1 | 2
c1ccc2c(c1)[nH]c1c(N3CCCC3)ncnc12 | 1 | 14 | 7 | 3 | -2
CC1(C)CC(N2CCCCC2)=CC(=[N+]2CCCCC2)C1 | 14 | 90* | 9 | -4 | 0
COC(=O)c1cc(-c2c(C)oc3cc(OC)ccc3c2=O)c(C)o1 | x | -7 | 3 | -3 | 5
CCOC(=O)c1cc2c(=O)n3ccccc3nc2n(CCCOC)c1=NC(C)=O | x | 19 | -21 | + | x
COc1cc(/C=N/NC(=O)C(=O)NCc2ccco2)ccc1O | 11 | 32* | 0 | -2 | -1
Cc1cc2c(nc1C)CCCN2S(=O)(=O)c1cccs1 | x | x | 5 | x | x
O=C(Nc1ccc(F)cc1)C(=O)c1c(O)[nH]c2ccc([N+](=O)[O-])cc12 | -1 | 38* | x | 3 | 0
Cc1cc(C)cc(NC(=O)NC2CCN(S(=O)(=O)c3ccc(F)cc3)CC2)c1 | x | x | 6 | x | x
O=C1NC(=S)N/C1=C\c1cccc([N+](=O)[O-])c1 | -4 | 33* | -18 | 0 | 0
CCSc1nc(COC(=O)NC)c(COC(=O)NC)n1C | x | 3 | -6 | 3 | x
CC(COc1ccc(F)cc1)CN1CCC(C(O)(c2ccccc2)c2ccccc2)CC1 (centres undefined) | x | x | -10 | x | x
CC1(C)CC(=O)C2=C(C1)NC(Nc1nc3ccccc3o1)=NC2c1ccccn1 (centres undefined) | -13 | 44* | -4 | -2 | -4
SMILES | BJeLR viability | GDH-TPI counter | PrPC TRFRET | Mtb FBA inh | RecA splice inh
CN1N=C(C(=O)N=c2sc3ccccc3n2C)CCC1=O | x | 49* | -4 | 1 | x
c1ccc2c(N3CCOCC3)nc(-c3ccncc3)nc2c1 | -3 | 33* | -9 | -1 | 2
COCCN1C=C(C(=O)OC)C(c2ccccc2C(F)(F)F)C(C(=O)OC)=C1 | -6 | 9 | 8 | 155* | -95
CC(=O)OCC12CC(OC(=O)CC(C)C)C(C)=CC1OC1C(O)C(OC(C)=O)C2(C)C12CO2 (centres undefined) | x | 3 | 87* | 2 | x
Cc1ccc(S(=O)(=O)/N=C2/NC(=O)/C(=C\c3ccccc3)S2)cc1 | x | 39* | 2 | 0 | x
CCN(CC)S(=O)(=O)c1ccc(OC)c(NC(=O)/C=C/c2ccco2)c1 | 0 | 35* | 0 | -2 | 1
COc1ccc2cc(C(=O)N/N=C/c3cc(OC)c(OC)c(OC)c3)[nH]c2c1 | -4 | 49* | 8 | 4 | -2
CCOC(=O)Cc1c(C)nc2cc(-c3ccc(Cl)cc3)[nH]n2c1=O | 1 | 5 | 3 | 1 | -3
Cc1ccc(/C=C2/C(=N)N3N=C(CC(=O)N4CCCC4)SC3=NC2=O)o1 | -1 | 33* | -3 | 5 | 1
CCOC(=O)C1=CCN(S(=O)(=O)c2ccccc2Br)C1c1ccc(Cl)cc1 (centres undefined) | x | x | 12 | x | x
CCCc1cc(=O)oc2cc(C)cc(OCC(=O)Nc3ccccn3)c12 | 0 | 3 | 3 | 23 | 0
COC(=O)C1=C(C)N(Cc2ccc(C(F)(F)F)cc2)C(=NCC2CC2)NC1c1ccccc1C(F)(F)F (centres undefined) | x | x | -1 | x | x
O=C(CNC1=NCCC1)c1ccc(Cl)cc1 | 7 | 15 | -7 | 3 | 45*
COc1ccc2c(C)c(CC(=O)N3CCN(C(=O)C4COc5ccccc5O4)CC3)c(=O)oc2c1 (centres undefined) | 8 | 12 | 3 | 144* | 1
CCN(CC)c1ccc2c(Cl)c(Br)c(=O)oc2c1 | 2 | 16 | x | 7 | -198
COc1ccc(OC)c(S(=O)(=O)N2CCCCC2C(=O)N2CCN(CCO)CC2)c1 (centres undefined) | x | x | -3 | x | x
Cc1c(N=Nc2ccc(O)cc2)c(=O)n(-c2ccccc2)n1C | 6 | 23 | -5 | -12 | -2
CC(C)c1nc(N2CCN(C(=O)c3ccccc3)CC2)c(C#N)c2c1COC(C)(C)C2 | -6 | -1 | -6 | 15 | 13
COC(=O)C1=CNC=C(C(=O)OC)C1c1cccc(OC)c1 | -6 | 4 | -1 | 195* | -45
O=C(NCc1ccccc1)[C@H]1CCCN1C(=O)[C@H]1CCCN1C(=O)N1CCCCC1 | x | x | 0 | x | x
O=C(CSc1nc2[nH]c(=O)cc(O)c2s1)Nc1ccc(Br)cc1 | x | 32* | 7 | 6 | x
O=C1c2ccccc2C(=O)N1OS(=O)(=O)c1ccc(F)cc1 | 1 | 1 | 3 | 23 | -4
CC(=O)Nc1ccc(C2CC(c3ccc(Cl)cc3)=NN2c2ccccc2)cc1 (centres undefined) | -11 | 0 | -2 | 27 | -16
COc1c2ccoc2nc2c(OC)c(OC[C@@H](O)C(C)(C)O)ccc12 | x | 23 | -8 | 146* | x
Oc1ccc(C=NC2CCCCC2)cc1 | -10 | 37* | 5 | -4 | 1
COc1ccc(-c2nc3cc(NC(=O)Cc4ccc(OC)c(OC)c4)ccc3o2)cc1 | 13 | 21 | 16 | 10 | 2
CCOC(=O)c1sc2nc3c(cc2c1N)COC(C)(C)C3 | x | 9 | -15 | 0 | x
COc1cc2c(cc1OC)C(SC)=NC1(CCCC1)C2 | -1 | -6 | -7 | -1 | x
